# Counter-ions that a name gives are not always drawn.
# Key:
# Assay in all cases: cell proliferation relative to vehicle (% of vehicle); higher = less growth inhibition
# Conditions in all cases: 72 h
# [1] = tested on: U2932 TK216-resistant clone 2
# Procedure, shortened: (§1)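 Parental U2932 cells (ABC-DLBCL) and two clones made resistant to an ETS-targeting agent by almost a year of repeated exposure were treated for 72 h with 348 targeted inhibitors at 500 nM or 50 nM. MTT was then applied for 4 h, the reaction was stopped with 25% SDS, and absorbance was measured on a Cytation 3. Values express proliferation as percent of proliferating cells compared with DMSO vehicle.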
# [2] = tested on: U2932 TK216-resistant clone 3
# Procedure, shortened: as §1
# [3] = tested on: U2932 parental
# Procedure, shortened: as §1
SMILES,cell proliferation ([1]; 50 nM),cell proliferation ([1]; 500 nM),cell proliferation ([2]; 50 nM),cell proliferation ([2]; 500 nM),cell proliferation ([3]; 50 nM),cell proliferation ([3]; 500 nM)
COc1ccc(-n2c(SCCCN3C(=O)c4cccc5cccc(c45)C3=O)nnc2-c2ccncc2)cc1,106,97.3,104,99.4,94.3,94.5
"COc1cc(F)c(F)c(Nc2ccc(I)cc2F)c1NS(=O)(=O)C1(C[C@H](O)CO)CC1 [Refametinib (RDEA119, Bay 86-9766)]",104,92.6,105,97.1,92.8,96.2
CN1CCCN(C(=O)c2cccc(-c3ccc(/C=C4/C(=O)Nc5ccc(Cl)cc54)o3)c2)CC1,105,80.8,97,88.5,104,96.5
C[C@H](NC(=O)/C(C#N)=C/c1cccc(Br)n1)c1ccccc1,108,111,109,102,105,102
CC(C)c1cc(-c2n[nH]c(=O)n2-c2ccc3c(ccn3C)c2)c(O)cc1O [Ganetespib (STA-9090)],6.02,4.07,23.7,19.8,4.55,5.59
CC(C)N(C[C@H]1O[C@@H](n2cnc3c(N)ncnc32)[C@H](O)[C@@H]1O)[C@H]1C[C@@H](CCc2nc3cc(C(C)(C)C)ccc3[nH]2)C1,98.8,91.9,97.2,91.6,101,95.4
COc1ccc2c(Oc3ccc(NC(=O)c4c(C)n(CC(C)(C)O)n(-c5ccccc5)c4=O)nc3)ccnc2c1,102,103,95.4,97.4,103,97
CN(c1ncccc1CNc1nc(Nc2ccc3c(c2)CC(=O)N3)ncc1C(F)(F)F)S(C)(=O)=O,95.6,91.2,99.2,95.2,96.9,87.2
CCS(=O)(=O)N1CC(CC#N)(n2cc(-c3ncnc4[nH]ccc34)cn2)C1,107,118,111,104,104,105
CCCNC(=O)c1cn2ncnc(Nc3cc(C(=O)NC4CC4)ccc3C)c2c1C,104,98.2,105,103,103,98.7
COC1=CC(c2cc3ccccc3[nH]2)=N/C1=C\c1[nH]c(C)cc1C [Obatoclax Mesylate (GX15-070)],94.8,1.6,102,8.59,75.2,2.95
CNC(=O)c1cc(Oc2ccc(NC(=O)Nc3ccc(Cl)c(C(F)(F)F)c3)c(F)c2)ccn1 [Regorafenib (BAY 73-4506)],103,116,105,107,105,105
COc1cc([C@@H]2c3cc4c(cc3[C@@H](O[C@@H]3O[C@@H]5CO[C@@H](C)O[C@H]5[C@H](O)[C@H]3O)[C@H]3COC(=O)[C@H]23)OCO4)cc(OC)c1O [Etoposide],95.7,53.8,99.3,74.9,93.3,68.8
CC1(C)CCC(c2ccc(Cl)cc2)=C(CN2CCN(c3ccc(C(=O)NS(=O)(=O)c4ccc(N[C@H](CCN5CCOCC5)CSc5ccccc5)c(S(=O)(=O)C(F)(F)F)c4)cc3)CC2)C1 [ABT-263 (Navitoclax)],100,62.4,99.4,64.2,91.5,86.6
COc1ccc(-c2ccc3c(N4CCOCC4)nc(N4C[C@@H](C)O[C@@H](C)C4)nc3n2)cc1CO,95.3,46.8,98.9,49.3,91.4,57.7
CCC[C@H](Nc1nc(-c2ccc(NC(=O)NCC)c(OC)c2)ncc1C)c1cccnc1 [CYT997 (Lexibulin)],10.1,9.29,8,12.1,10.4,14.3
CN[C@@H](C)C(=O)N[C@H]1CN(C(=O)CC(C)C)CC[C@H]2CC[C@@H](C(=O)NC(c3ccccc3)c3ccccc3)N2C1=O,106,111,94.6,105,94,103
Cc1c(NC(=O)OC[C@@H]2COCCN2)cn2ncnc(Nc3ccc4c(cnn4Cc4cccc(F)c4)c3)c12,100,80.4,98.1,71.9,97.2,81.6
Cc1cnc(-c2ccccc2C(C)C)nc1NCc1ccc(-n2ccnn2)cc1,108,97.8,105,108,101,98.5
CS(=O)(=O)c1cccc(CNc2nc(Nc3ccc4c(c3)CCC(=O)N4)ncc2C(F)(F)F)c1,110,101,103,98.3,90.5,82.6
Nc1nc(F)nc2c1ncn2[C@@H]1O[C@H](COP(=O)(O)O)[C@@H](O)[C@@H]1O [Fludarabine Phosphate],98.2,110,103,104,102,93.7
C[C@@H](Nc1cc(F)cc(F)c1)c1cc(C(=O)N(C)C)cc2c(=O)cc(N3CCOCC3)oc12,111,83.1,99.4,84.5,99.9,90.3
O=C(O)CC[C@H]1CC[C@@](c2cc(F)ccc2F)(S(=O)(=O)c2ccc(Cl)cc2)CC1,102,109,105,106,93.5,93.2
NC(=O)Nc1sc(-c2ccc(F)cc2)cc1C(N)=O,109,92.7,106,102,104,99.5
CNC(=O)c1cccc(-c2ccc3c(N4CCOC[C@@H]4C)nc(N4CCOC[C@@H]4C)nc3n2)c1,102,52.9,93.8,55.6,91.7,46.4
COc1ccc(S(=O)(=O)N(C(C)=O)c2ccccc2/C=C/c2cc[n+]([O-])cc2)cc1,103,12.6,99.5,13.2,88.7,11.3

# — the supplement of paper PMC13172266
